# Assay results published in publication PMC7862700, “An all-to-all approach to the identification of sequence-specific readers for epigenetic DNA modifications on cytosine”.
# How the values were obtained:
# Test in all cases: DAPPL (digital affinity profiling via proximity ligation, sequencing); 10 mM Tris-HCl pH 7.5, 50 mM NaCl, 1 mM DTT, 4% glycerol, room temperature, 30 min; GST-TFs on glutathione beads, 16-mer random dsDNA library, 0.1% formaldehyde crosslink after washing; high values mean tight binding
# FLI1 = target: T1, FLI1 (Homo sapiens, UniProt Q01543 1-452); conditions: protein: recombinant; tags: N-terminal GST; dsDNA, one strand shown
# T1 sequence: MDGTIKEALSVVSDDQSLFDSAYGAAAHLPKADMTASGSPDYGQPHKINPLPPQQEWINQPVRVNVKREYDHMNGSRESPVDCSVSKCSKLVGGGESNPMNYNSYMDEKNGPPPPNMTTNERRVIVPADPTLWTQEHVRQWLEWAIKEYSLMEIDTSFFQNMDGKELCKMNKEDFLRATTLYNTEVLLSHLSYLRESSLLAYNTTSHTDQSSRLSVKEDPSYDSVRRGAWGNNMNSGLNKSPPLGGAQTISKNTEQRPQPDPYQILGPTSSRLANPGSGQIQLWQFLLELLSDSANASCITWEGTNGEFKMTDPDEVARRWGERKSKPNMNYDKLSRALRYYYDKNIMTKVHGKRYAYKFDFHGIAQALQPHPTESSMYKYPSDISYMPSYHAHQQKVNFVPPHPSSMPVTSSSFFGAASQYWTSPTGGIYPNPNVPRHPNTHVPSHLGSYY
# Method in brief: (§1)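 The binding signal reported is, for every hexamer, its read frequency for a factor over its read frequency for the tag-only sample. Reads came from pools of yeast-expressed, GST-fused human transcription factors on glutathione beads, barcoded with DNA and mixed with that sample, which were incubated with 200 nmole of a random double-stranded 16-mer DNA library in Tris/NaCl/DTT/glycerol buffer at room temperature for 30 min. After washing, the pools were crosslinked with 0.1% formaldehyde, proximity-ligated with BsaI/T4 ligase for 1 h at 37 °C, PCR-amplified and sequenced on an Illumina NextSeq500.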
# ELK1 = target: T2, ELK1 (Homo sapiens, UniProt P19419 1-428); conditions: protein: recombinant; tags: N-terminal GST; dsDNA, one strand shown
# T2 sequence: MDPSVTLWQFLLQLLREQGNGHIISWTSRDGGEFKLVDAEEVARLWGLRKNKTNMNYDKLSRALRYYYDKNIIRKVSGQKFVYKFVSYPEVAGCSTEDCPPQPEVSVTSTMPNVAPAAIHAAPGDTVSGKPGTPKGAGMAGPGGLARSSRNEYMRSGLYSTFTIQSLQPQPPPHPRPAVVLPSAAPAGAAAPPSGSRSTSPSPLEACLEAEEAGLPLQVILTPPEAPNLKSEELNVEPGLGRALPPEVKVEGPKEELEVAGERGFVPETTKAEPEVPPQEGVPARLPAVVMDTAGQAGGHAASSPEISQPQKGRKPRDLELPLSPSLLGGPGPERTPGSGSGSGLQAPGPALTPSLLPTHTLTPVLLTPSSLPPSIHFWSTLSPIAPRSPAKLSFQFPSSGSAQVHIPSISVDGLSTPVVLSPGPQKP
# Method in brief: as §1
# GABPA = target: T3, GABPA (Homo sapiens, UniProt Q06546 1-454); conditions: protein: recombinant; tags: N-terminal GST; dsDNA, one strand shown
# T3 sequence: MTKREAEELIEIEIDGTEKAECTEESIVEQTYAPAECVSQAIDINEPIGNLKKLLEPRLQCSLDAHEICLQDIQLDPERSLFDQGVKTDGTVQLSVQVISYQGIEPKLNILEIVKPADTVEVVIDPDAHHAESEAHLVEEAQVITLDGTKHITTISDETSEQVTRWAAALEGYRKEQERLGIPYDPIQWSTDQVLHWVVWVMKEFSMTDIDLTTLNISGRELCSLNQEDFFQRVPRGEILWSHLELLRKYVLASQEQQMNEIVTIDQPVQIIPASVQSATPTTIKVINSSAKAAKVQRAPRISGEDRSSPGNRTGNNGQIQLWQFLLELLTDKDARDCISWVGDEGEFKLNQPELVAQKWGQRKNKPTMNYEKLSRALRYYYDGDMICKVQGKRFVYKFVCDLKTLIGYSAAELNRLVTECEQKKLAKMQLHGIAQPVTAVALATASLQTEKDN
# Method in brief: as §1
# ERG = target: T4, ERG (Homo sapiens, UniProt P11308 1-479); conditions: protein: recombinant; tags: N-terminal GST; dsDNA, one strand shown
# T4 sequence: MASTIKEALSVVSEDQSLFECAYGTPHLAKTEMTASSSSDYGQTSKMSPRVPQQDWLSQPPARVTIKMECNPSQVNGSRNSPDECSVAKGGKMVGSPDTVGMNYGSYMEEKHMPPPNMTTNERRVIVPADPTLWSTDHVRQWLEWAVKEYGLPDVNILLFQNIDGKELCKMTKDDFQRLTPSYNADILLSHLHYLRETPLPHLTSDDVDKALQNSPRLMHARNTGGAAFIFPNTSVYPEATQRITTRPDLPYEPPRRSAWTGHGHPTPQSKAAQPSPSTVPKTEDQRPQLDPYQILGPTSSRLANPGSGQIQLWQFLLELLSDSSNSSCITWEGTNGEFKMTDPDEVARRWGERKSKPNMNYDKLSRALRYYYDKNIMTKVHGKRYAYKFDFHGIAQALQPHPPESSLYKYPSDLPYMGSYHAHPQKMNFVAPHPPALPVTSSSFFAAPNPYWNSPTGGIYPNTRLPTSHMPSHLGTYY
# Method in brief: as §1
# ELF1 = ELF1 (Homo sapiens, UniProt P32519 1-619); conditions: protein: recombinant; tags: N-terminal GST; dsDNA, one strand shown
# Chain of ELF1 (P32519 whole entry): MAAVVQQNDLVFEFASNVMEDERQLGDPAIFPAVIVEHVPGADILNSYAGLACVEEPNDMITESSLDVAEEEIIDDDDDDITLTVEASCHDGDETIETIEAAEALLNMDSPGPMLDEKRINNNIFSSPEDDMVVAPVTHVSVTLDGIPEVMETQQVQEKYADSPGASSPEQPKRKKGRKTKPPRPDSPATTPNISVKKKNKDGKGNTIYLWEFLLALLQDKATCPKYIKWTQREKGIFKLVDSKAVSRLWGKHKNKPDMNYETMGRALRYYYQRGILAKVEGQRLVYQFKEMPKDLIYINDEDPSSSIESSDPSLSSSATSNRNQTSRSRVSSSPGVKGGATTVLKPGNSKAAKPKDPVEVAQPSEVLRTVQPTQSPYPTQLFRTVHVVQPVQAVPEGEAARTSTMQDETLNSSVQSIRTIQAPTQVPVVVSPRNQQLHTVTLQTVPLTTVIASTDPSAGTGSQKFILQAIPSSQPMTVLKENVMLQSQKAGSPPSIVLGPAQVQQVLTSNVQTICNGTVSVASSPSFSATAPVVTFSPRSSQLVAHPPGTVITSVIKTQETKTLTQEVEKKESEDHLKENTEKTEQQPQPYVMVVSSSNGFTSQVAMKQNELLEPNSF
# Method in brief: as §1
# EHF = target: T5, EHF (Homo sapiens, UniProt Q9NZC4 1-300); conditions: protein: recombinant; tags: N-terminal GST; dsDNA, one strand shown
# T5 sequence: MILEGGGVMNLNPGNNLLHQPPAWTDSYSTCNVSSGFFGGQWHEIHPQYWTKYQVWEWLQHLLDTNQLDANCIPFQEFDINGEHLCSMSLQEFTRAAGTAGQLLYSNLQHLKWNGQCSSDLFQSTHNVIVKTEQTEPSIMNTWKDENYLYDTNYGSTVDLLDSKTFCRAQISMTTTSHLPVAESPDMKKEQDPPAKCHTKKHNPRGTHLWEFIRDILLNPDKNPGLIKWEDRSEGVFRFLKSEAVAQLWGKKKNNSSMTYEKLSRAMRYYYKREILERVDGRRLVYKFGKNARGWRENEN
# Method in brief: as §1
# SPI1 = SPI1 (Homo sapiens, UniProt P17947 1-270); conditions: protein: recombinant; tags: N-terminal GST; dsDNA, one strand shown
# Method in brief: as §1
# SPIB = SPIB (Homo sapiens, UniProt Q01892 1-262); conditions: protein: recombinant; tags: N-terminal GST; dsDNA, one strand shown
# Chain of SPIB (Q01892 whole entry): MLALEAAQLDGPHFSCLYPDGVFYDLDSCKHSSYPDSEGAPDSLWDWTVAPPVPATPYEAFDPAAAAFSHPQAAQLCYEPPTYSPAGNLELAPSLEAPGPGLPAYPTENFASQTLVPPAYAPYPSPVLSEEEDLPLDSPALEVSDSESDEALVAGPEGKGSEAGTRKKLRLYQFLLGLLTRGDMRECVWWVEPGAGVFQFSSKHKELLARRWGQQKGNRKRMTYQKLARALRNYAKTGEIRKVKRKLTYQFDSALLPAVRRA
# Method in brief: as §1
# ELK3 = target: T6, ELK3 (Homo sapiens, UniProt P41970 1-407); conditions: protein: recombinant; tags: N-terminal GST; dsDNA, one strand shown
# T6 sequence: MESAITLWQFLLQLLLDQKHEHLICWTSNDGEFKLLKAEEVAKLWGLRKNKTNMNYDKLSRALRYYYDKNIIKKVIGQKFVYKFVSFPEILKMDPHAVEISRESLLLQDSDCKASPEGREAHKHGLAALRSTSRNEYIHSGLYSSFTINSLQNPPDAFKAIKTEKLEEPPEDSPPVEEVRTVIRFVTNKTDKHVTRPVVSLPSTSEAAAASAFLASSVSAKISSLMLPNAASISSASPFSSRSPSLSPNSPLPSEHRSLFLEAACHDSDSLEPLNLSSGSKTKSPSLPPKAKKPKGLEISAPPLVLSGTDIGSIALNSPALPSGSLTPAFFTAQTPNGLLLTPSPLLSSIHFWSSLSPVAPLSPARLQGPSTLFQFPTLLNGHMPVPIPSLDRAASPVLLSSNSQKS
# Method in brief: as §1
# FEV = target: T7, FEV (Homo sapiens, UniProt Q99581 1-238); conditions: protein: recombinant; tags: N-terminal GST; dsDNA, one strand shown
# T7 sequence: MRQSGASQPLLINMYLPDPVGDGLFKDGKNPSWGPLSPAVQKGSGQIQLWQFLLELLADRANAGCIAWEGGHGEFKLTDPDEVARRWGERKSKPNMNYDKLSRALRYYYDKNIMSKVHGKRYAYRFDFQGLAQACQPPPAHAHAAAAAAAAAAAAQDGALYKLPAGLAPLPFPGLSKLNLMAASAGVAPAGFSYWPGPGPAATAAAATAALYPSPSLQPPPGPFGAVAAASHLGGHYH
# Method in brief: as §1
# ETV5 = ETV5 (Homo sapiens, UniProt P41161 1-510); conditions: protein: recombinant; tags: N-terminal GST; dsDNA, one strand shown
# Chain of ETV5 (P41161 whole entry): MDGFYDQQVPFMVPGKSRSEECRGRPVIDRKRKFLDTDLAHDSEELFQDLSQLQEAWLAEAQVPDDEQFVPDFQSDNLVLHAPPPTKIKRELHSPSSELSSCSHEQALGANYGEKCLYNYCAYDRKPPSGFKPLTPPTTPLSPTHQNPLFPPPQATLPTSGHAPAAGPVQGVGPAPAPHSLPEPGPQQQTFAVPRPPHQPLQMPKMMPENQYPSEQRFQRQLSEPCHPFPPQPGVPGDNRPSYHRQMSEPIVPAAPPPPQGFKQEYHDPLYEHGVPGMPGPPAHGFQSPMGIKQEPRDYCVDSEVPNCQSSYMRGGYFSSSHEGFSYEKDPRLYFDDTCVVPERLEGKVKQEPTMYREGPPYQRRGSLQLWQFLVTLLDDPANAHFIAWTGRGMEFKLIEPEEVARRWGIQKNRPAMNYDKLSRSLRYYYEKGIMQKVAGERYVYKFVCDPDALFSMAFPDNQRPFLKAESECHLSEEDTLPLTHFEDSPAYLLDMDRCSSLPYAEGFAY
# Method in brief: as §1
# HSF1 = HSF1 (Homo sapiens, UniProt Q00613 1-529); conditions: protein: recombinant; tags: N-terminal GST; chain copies: 3; dsDNA, one strand shown
# Chain of HSF1 (Q00613 whole entry): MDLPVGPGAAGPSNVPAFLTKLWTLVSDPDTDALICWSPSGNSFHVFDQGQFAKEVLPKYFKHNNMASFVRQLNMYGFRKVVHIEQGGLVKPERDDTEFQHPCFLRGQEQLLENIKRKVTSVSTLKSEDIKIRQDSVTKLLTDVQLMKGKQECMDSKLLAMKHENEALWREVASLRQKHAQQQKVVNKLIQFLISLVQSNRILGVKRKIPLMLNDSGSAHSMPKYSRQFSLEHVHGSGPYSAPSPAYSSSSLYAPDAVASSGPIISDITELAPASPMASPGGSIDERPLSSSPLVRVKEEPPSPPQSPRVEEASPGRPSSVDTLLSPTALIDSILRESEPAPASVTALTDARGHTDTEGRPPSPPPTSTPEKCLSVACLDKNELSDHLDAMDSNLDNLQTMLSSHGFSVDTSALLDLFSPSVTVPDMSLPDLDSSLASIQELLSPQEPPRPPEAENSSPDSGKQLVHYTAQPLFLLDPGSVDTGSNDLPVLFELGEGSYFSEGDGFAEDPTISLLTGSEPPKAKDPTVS
# Method in brief: as §1
# SPIC = target: T8, SPIC (Homo sapiens, UniProt Q8N5J4 1-248); conditions: protein: recombinant; tags: N-terminal GST; dsDNA, one strand shown
# T8 sequence: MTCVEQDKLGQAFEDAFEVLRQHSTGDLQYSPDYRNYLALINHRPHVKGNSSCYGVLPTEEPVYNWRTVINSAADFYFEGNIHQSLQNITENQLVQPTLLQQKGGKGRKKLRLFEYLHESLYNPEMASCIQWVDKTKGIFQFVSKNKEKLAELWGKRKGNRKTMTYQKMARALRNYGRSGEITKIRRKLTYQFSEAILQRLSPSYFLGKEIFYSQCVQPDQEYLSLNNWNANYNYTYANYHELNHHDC
# Method in brief: as §1
# ELF4 = ELF4 (Homo sapiens, UniProt Q99607 1-663); conditions: protein: recombinant; tags: N-terminal GST; dsDNA, one strand shown
# Chain of ELF4 (Q99607 whole entry): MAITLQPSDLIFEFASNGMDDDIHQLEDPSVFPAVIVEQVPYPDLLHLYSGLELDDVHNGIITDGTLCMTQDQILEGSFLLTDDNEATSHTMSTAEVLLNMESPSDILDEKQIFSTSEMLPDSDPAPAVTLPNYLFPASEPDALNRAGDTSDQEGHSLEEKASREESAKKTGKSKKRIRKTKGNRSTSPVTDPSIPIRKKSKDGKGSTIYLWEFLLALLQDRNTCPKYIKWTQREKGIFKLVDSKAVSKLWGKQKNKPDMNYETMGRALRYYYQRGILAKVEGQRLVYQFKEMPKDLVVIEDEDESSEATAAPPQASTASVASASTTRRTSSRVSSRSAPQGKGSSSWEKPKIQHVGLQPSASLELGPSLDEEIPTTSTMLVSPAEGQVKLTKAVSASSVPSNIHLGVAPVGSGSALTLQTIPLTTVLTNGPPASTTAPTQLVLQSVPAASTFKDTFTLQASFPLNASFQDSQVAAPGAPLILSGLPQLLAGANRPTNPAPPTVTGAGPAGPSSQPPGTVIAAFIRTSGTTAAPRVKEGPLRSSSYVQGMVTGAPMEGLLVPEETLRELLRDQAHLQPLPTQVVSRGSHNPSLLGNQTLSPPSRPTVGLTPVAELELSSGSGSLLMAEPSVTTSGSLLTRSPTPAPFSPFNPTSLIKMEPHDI
# Method in brief: as §1
# ELK4 = target: T9, ELK4 (Homo sapiens, UniProt P28324-2 1-405); conditions: protein: recombinant; tags: N-terminal GST; dsDNA, one strand shown
# T9 sequence: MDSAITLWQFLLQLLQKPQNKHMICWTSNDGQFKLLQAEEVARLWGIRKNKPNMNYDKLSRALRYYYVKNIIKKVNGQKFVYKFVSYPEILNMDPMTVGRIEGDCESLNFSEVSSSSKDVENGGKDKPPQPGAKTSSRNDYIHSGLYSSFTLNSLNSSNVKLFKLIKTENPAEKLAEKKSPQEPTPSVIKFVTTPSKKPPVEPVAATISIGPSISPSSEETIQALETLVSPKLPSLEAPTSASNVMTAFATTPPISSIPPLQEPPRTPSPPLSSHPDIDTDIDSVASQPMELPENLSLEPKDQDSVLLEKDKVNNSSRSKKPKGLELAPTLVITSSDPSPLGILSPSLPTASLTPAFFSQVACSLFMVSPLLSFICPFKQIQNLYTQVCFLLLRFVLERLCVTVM
# Method in brief: as §1
# ETV2 = target: T10, ETV2 (Homo sapiens, UniProt O00321 1-342); conditions: protein: recombinant; tags: N-terminal GST; dsDNA, one strand shown
# T10 sequence: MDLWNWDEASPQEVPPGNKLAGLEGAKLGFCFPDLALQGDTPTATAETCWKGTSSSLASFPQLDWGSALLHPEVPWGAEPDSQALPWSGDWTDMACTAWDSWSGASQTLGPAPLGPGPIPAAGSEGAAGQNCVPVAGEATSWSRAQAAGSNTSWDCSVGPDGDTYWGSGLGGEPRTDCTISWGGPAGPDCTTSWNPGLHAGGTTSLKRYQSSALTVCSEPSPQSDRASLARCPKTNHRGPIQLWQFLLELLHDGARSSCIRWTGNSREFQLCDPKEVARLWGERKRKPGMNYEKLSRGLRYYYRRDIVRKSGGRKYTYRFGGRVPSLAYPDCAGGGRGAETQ
# Method in brief: as §1
# ELF3 = target: T11, ELF3 (Homo sapiens, UniProt P78545 1-371); conditions: protein: recombinant; tags: N-terminal GST; dsDNA, one strand shown
# T11 sequence: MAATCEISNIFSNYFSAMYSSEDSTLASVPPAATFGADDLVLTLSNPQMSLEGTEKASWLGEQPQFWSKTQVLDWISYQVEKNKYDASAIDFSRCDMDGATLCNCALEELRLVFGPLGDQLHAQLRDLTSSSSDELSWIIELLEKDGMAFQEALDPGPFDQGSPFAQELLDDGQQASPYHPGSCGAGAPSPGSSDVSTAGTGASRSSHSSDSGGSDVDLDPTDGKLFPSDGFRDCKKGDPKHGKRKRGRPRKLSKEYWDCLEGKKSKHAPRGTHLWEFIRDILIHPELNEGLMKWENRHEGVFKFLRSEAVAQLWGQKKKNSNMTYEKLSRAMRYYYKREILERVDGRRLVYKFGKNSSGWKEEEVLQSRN
# Method in brief: as §1
# CRX = CRX (Homo sapiens, UniProt O43186 1-299); conditions: protein: recombinant; tags: N-terminal GST; dsDNA, one strand shown
# Chain of CRX (O43186 whole entry): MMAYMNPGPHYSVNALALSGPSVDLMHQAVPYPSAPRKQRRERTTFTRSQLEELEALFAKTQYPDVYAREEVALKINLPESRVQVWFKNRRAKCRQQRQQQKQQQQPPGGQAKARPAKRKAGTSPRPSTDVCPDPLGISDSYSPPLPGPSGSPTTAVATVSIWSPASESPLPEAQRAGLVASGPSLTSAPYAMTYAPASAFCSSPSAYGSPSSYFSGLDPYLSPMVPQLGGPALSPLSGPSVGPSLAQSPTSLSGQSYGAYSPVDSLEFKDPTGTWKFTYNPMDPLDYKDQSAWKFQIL
# Method in brief: as §1
# ETV1 = ETV1 (Homo sapiens, UniProt P50549 1-477); conditions: protein: recombinant; tags: N-terminal GST; dsDNA, one strand shown
# Chain of ETV1 (P50549 whole entry): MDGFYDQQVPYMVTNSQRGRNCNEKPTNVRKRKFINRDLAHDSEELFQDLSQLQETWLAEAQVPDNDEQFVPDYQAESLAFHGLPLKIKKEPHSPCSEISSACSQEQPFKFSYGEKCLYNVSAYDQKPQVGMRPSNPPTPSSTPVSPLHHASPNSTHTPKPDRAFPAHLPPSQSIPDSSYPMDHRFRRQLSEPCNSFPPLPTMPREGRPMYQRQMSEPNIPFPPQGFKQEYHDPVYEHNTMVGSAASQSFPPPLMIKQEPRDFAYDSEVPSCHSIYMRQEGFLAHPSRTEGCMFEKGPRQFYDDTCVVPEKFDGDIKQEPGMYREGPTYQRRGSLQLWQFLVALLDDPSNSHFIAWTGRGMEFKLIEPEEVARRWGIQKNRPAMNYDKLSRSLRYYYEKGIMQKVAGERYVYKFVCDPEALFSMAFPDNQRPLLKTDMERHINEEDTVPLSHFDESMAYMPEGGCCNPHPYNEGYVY
# Method in brief: as §1
sequence,measurement,setting,value
CACTAT,binding signal,FLI1,"1.23 fold enrichment (6-mer frequency, TF over GST control)"
same,binding signal,ELK1,"1.18 fold enrichment (6-mer frequency, TF over GST control)"
same,binding signal,GABPA,"1.31 fold enrichment (6-mer frequency, TF over GST control)"
same,binding signal,ERG,"1.18 fold enrichment (6-mer frequency, TF over GST control)"
same,binding signal,ELF1,"1.26 fold enrichment (6-mer frequency, TF over GST control)"
same,binding signal,EHF,"1.16 fold enrichment (6-mer frequency, TF over GST control)"
same,binding signal,SPI1,"1.25 fold enrichment (6-mer frequency, TF over GST control)"
same,binding signal,SPIB,"1.17 fold enrichment (6-mer frequency, TF over GST control)"
same,binding signal,ELK3,"1.24 fold enrichment (6-mer frequency, TF over GST control)"
same,binding signal,FEV,"1.21 fold enrichment (6-mer frequency, TF over GST control)"
same,binding signal,ETV5,"1.2 fold enrichment (6-mer frequency, TF over GST control)"
same,binding signal,HSF1,"1.05 fold enrichment (6-mer frequency, TF over GST control)"
same,binding signal,SPIC,"1.2 fold enrichment (6-mer frequency, TF over GST control)"
same,binding signal,ELF4,"1.26 fold enrichment (6-mer frequency, TF over GST control)"
same,binding signal,ELK4,"1.25 fold enrichment (6-mer frequency, TF over GST control)"
same,binding signal,ETV2,"1.09 fold enrichment (6-mer frequency, TF over GST control)"
same,binding signal,ELF3,"1.32 fold enrichment (6-mer frequency, TF over GST control)"
same,binding signal,CRX,"1.05 fold enrichment (6-mer frequency, TF over GST control)"
same,binding signal,ETV1,"1.14 fold enrichment (6-mer frequency, TF over GST control)"
